According to PubChem BioAssay:
Active and inactive are the calls of the source. Unless noted, how the calls were made is not given here.

Columns and labels:
[1] = tested on: Wnt5a (protein binding on small-molecule microarray); assay: small molecules binding Wnt5a protein – biophysical, small-molecule microarray, 635/667 nm fluorescence, primary screen (AID 1142); conditions: 635 nm fluorescence, higher = more signal;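 further: fluorescence read at 667 nm with signal to noise per printed feature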
[2] = ATP-based viability of Huh7 replicon cells – cell-based, CellTiter-Glo luminescence, basal, 48 h, cytotoxicity control for HCV replication inhibitor project, primary screen (AID 1143); conditions: higher = more signal, called active from +8 up or from −8 down;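 further: Huh7 hepatoma cells carrying a hepatitis C replication reporter with no stimulus; test concentration not given here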
[3] = Pseudomonas biofilm growth suppression – PAO1 strain, BacTiter-Glo luminescence, LB-PBS, primary screen (AID 1144); conditions: P. aeruginosa PAO1 biofilm, 12 h, higher = more signal
[4] = basal CRE-LacZ reporter activity in PC12 – cell-based, unstimulated, primary screen (AID 1145); conditions: no forskolin, luminescence, 4.5 h, higher = more signal, called active from +8 up or from −8 down
[5] = forskolin-driven CRE-LacZ activity in PC12 – cell-based, CRE-LacZ reporter, forskolin-stimulated, primary screen (AID 1146); conditions: luminescence, 4.5 h, higher = more signal, called active from +8 up or from −8 down;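 further: PC12 cells with 6xCRE LacZ reporter stimulated by forskolin 10 µM; beta-galactosidase reporter signal reflecting CREB driven transcription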
[6] = target: Streptavidin (Streptomyces avidinii) (UniProt P22629); assay: compounds binding control protein streptavidin – biophysical, small-molecule microarray, 635/667 nm fluorescence, artefact control for SMM compound annotation, primary screen (AID 1147); conditions: higher = more signal;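 further: signal reflects streptavidin binding to arrayed compounds as a control protein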
Sequence of Streptavidin (Streptomyces avidinii) (P22629 whole entry, looked up): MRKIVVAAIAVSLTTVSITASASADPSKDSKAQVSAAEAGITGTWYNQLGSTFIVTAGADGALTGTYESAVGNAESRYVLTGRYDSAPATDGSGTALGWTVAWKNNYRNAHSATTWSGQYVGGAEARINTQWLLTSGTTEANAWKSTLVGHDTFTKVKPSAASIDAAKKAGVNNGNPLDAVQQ

[7] = probe aInhba binding on compound microarray – biochemical, small-molecule microarray, 635/667 nm fluorescence, primary screen (AID 1148); conditions: higher = more signal;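 further: score merges 667nm spot fluorescence with signal-to-noise for antibody binding to printed compounds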
[8] = target: Torsin-1A (Homo sapiens) (UniProt O14656); assay: TOR1A wild-type binding on microarray – cell lysate, small-molecule microarray, lysate, 635/667 nm, primary screen (AID 1149); conditions: COS7 hTOR1A-WT lysate, 635 nm fluorescence, higher = more signal
Sequence of Torsin-1A (Homo sapiens) (O14656 whole entry, looked up): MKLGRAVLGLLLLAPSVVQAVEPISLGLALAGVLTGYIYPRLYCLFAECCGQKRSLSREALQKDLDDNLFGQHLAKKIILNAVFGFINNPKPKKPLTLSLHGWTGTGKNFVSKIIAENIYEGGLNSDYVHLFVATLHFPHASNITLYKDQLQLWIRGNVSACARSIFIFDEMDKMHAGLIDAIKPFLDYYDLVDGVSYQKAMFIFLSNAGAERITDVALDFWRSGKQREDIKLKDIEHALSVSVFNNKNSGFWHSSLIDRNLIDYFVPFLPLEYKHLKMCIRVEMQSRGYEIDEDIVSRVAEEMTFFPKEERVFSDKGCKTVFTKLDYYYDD

[9] = target: Torsin-1A (Homo sapiens) (UniProt O14656); assay: torsin A mutant lysate binding on microarrays – cell lysate, small-molecule microarray, COS7 lysate, 635/667 nm fluorescence, primary screen (AID 1150); conditions: COS7 hTOR1A mutant lysate, 635 nm fluorescence, higher = more signal;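 further: score pools 667 nm emission and signal to noise measuring lysate protein binding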
[10] = tested on: Sonic hedgehog protein (Shh); assay: Sonic hedgehog microarray binding compounds – biochemical, small-molecule microarray, 635/667 nm fluorescence, primary screen (AID 1151); conditions: 635 nm fluorescence, higher = more signal;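 further: Shh protein binding to compounds spotted on small-molecule microarray slides; score combines spot fluorescence intensity with signal-to-noise across triplicate slides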
[11] = optical density shifts of acrAB sulA E. coli – strain DRC41, OD650, 48 h, E. coli filamentation inducer project, primary screen (AID 1152); conditions: higher = more signal, called active from +8 up or from −8 down;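 further: E. coli MC1000 strain DRC41 lacking acrAB efflux pump and sulA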
[12] = probe aLefty1 binding on compound microarray – biochemical, small-molecule microarray, 635/667 nm fluorescence, primary screen (AID 1153); conditions: higher = more signal;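 further: score merges spot fluorescence with signal-to-noise ratio from the scanned slide images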
[13] = plasmodial surface anion channel blockers, osmotic lysis – cell-based, P. falciparum Indochina, OD700, 1 h, primary screen (AID 1154); conditions: P. falciparum Indochina infected RBC osmotic lysis, higher = more signal, called active from +8 up or from −8 down
[14] = plasmodial surface anion channel blockers, osmotic lysis – cell-based, P. falciparum Indochina, OD700, 2 h, primary screen (AID 1155);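 further: lysis reports solute entry through the parasite surface anion channel PSAC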; conditions: P. falciparum Indochina infected erythrocytes, higher = more signal, called active from +8 up or from −8 down
[15] = changes in parasitized red cell lysis, either direction – P. falciparum Indochina, OD700, 3 h, PSAC antagonist project, primary screen (AID 1156); conditions: P. falciparum-infected erythrocytes, osmotic lysis, higher = more signal, called active from +8 up or from −8 down
[16] = plasmodial surface anion channel blockers, osmotic lysis – cell-based, P. falciparum Indochina, OD700, 18 h, primary screen (AID 1157); conditions: P. falciparum Indochina infected erythrocytes, osmotic lysis OD700, 18 h; higher = more signal, called active from +8 up or from −8 down
[17] = S6 kinase pathway phospho-S6 level changes – cell-based, A549, cytoblot, luminescence, serum-stimulated, primary screen (AID 1158); conditions: 5 h, higher = more signal;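 further: serum-stimulated A549 lung adenocarcinoma cells; signal is phosphorylated S6 detected by cytoblot immunostaining with HRP secondary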
[18] = target: NADPH oxidase 2 (Homo sapiens) (UniProt P04839); assay: compounds shifting NOX2 Amplex Red fluorescence – cell-based, HEK293-NOX2, PMA-stimulated, NOX inhibitor project, primary screen (AID 1159); conditions: 45 min, higher = more signal, called active from +8 up or from −8 down; further: test concentration not given here
Sequence of NADPH oxidase 2 (Homo sapiens) (P04839 whole entry, looked up): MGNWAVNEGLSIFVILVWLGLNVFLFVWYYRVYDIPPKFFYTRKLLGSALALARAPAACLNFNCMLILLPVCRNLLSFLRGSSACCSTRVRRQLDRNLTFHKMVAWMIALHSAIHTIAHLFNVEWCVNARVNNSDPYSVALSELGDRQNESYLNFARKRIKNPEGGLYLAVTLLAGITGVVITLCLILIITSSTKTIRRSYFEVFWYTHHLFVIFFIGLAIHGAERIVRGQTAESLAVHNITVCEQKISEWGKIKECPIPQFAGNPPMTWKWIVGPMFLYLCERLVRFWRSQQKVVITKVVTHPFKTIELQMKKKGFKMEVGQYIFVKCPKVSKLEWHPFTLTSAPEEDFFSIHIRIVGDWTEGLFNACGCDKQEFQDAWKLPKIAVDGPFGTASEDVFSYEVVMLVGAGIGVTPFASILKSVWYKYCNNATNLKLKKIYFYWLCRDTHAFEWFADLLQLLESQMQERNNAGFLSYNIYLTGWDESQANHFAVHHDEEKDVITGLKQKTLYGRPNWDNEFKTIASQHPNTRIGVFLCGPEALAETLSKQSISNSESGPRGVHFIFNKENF

[19] = target: NADPH oxidase 4 (Homo sapiens) (UniProt Q9NPH5); assay: compounds shifting NOX4 Amplex Red fluorescence – cell-based, HEK293-NOX4, tetracycline-induced, NOX inhibitor project, primary screen (AID 1160); conditions: HEK293-NOX4, Amplex Red H2O2 fluorescence, 45 min; higher = more signal, called active from +8 up or from −8 down
Sequence of NADPH oxidase 4 (Homo sapiens) (Q9NPH5 whole entry, looked up): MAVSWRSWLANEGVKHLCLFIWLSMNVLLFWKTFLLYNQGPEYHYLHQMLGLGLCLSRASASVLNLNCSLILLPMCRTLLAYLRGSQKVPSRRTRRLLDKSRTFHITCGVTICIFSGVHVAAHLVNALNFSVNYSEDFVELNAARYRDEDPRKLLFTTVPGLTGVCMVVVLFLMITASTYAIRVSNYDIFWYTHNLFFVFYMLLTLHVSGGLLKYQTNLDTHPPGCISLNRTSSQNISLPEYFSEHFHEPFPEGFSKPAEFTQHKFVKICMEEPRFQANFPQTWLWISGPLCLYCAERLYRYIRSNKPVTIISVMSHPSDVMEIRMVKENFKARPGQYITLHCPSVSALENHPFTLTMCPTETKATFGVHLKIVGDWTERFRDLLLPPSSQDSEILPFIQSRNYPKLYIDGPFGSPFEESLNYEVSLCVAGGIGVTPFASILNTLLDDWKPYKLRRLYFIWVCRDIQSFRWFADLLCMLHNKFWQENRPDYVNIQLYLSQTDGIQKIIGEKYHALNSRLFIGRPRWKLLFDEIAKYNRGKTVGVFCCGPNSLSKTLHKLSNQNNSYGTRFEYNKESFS

[20] = target: NADPH oxidase 5 (Homo sapiens) (UniProt Q96PH1); assay: compounds shifting NOX5 Amplex Red fluorescence – cell-based, HEK293-NOX5, NOX inhibitor project, primary screen (AID 1161); conditions: HEK293-NOX5, ionomycin, 45 min, higher = more signal
Sequence of NADPH oxidase 5 (Homo sapiens) (Q96PH1 whole entry, looked up): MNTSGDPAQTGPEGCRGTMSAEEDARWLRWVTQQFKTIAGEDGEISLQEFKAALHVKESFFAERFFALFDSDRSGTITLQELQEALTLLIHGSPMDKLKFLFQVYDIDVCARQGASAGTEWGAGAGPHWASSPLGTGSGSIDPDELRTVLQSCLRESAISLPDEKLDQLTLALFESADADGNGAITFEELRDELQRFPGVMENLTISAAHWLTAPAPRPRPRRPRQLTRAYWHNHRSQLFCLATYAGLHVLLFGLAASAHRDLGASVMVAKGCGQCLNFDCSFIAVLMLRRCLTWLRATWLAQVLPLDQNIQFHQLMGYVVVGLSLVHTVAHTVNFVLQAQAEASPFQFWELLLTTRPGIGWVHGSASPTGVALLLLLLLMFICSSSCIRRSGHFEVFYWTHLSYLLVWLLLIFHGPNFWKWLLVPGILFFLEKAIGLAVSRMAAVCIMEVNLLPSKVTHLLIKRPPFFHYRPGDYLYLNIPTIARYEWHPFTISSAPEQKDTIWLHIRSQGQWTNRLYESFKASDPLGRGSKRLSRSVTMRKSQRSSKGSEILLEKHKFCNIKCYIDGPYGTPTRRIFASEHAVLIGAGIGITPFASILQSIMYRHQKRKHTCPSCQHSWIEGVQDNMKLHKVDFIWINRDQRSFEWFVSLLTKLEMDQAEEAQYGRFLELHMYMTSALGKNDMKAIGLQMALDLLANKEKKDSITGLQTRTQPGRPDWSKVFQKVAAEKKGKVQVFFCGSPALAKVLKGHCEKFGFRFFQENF

SMILES	composite z-score [1]	z-score [2]	z-score [3]	z-score [4]	z-score [5]	composite z-score [6]	composite z-score [7]	composite z-score [8]	composite z-score [9]	composite z-score [10]	z-score [11]	composite z-score [12]	z-score [13]	z-score [14]	z-score [15]	z-score [16]	z-score [17]	z-score [18]	z-score [19]	z-score [20]
Cc1ccc(S[C@]2(C(=O)NCC(C)C)CC(=O)N(C3CCCCC3)[C@@H]2c2ccc(CO)cc2I)cc1	0.249	-4.87 (inactive)	-0.88 (inactive)	-0.619 (inactive)	0.413 (inactive)	0.411	-0.0259	0.314	0.289	0.104	0.256 (inactive)	0.568	4.6 (inactive)	0.61 (inactive)	0.796 (inactive)	0.597 (inactive)	0.212	1.54 (inactive)	-1.02 (inactive)	-2.07
CCCNC(=O)[C@@]1(Sc2ccc(C)cc2)CC(=O)N(Cc2ccccc2)[C@@H]1c1ccc(CO)cc1I	0.308	-1.81 (inactive)	0.029 (inactive)	0.0655 (inactive)	1.08 (inactive)	0.203	-0.0221	0.123	0.485	1.96	-0.383 (inactive)	-0.0573	6.23 (inactive)	0.815 (inactive)	-0.713 (inactive)	0.206 (inactive)	-0.374	1.04 (inactive)	-1.94 (inactive)	1.79
CCOC(=O)C[C@H]1[C@H](OC(=O)c2ccc(C(=O)c3ccccc3)cc2)[C@@H](NC(=O)C2CCCCC2)c2cc(OCCCO)ccc2N1C(=O)Cc1ccc(OC)cc1	0.354	-0.281 (inactive)	0.193 (inactive)	1.24 (inactive)	-0.0721 (inactive)	0.519	0.0497	0.192	1.24	0.761	0.522 (inactive)	0.271	2.32 (inactive)	0.744 (inactive)	0.0357 (inactive)	-0.206 (inactive)	0.0093	-1.38 (inactive)	0.626 (inactive)	1.74
NCCCCCCNC(=O)[C@H]1C[C@H]2C(=O)N3CCC[C@H]3C(=O)N2[C@H]1c1ccc(O)cc1	0.214	-0.734 (inactive)	0.131 (inactive)	0.0084 (inactive)	-0.27 (inactive)	0.0381	0.0047	0.624	0.553	1.86	-0.247 (inactive)	-0.19	1.55 (inactive)	0.507 (inactive)	0.403 (inactive)	0.253 (inactive)	0.648	-0.019 (inactive)	0.901 (inactive)	0.386
